# Laboratory results reported in PubChem BioAssay AID743415 (Broad Institute, 2014).
# Results with a measured potency or affinity are listed apart. The source made the active and inactive calls.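 The calls were made as follows: active = compounds lowering Shn3 expression whose fitted half-maximal concentration is at most twice the top valid dose; inconclusive = flat partial decrease or an invalid curve fit; inactive = the rest.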
# Assay: reduction of endogenous Shn3 mRNA, dose response, qPCR, Clone20 cells, cherry-pick (AID 743415)
row,SMILES,outcome
1,O=c1[nH]c2ccccc2n1C1CCN(C(CCc2ccccc2)c2nnnn2Cc2ccccc2)CC1 (configuration not stated),inactive
2,COC(=O)C1=C(c2ccc(OCc3ccccc3)cc2)C[C@@H]2CC[C@H]1N2C(=O)NCCCCc1ccccc1,inactive
